{"source": "PubChem BioAssay (NCI)", "note": "The panel holds about 83,000 compounds, 20% with a hit somewhere; the sample as a whole holds those more often.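 96-well plates, one dose, 48 hours. Percent growth reported; active if below 10.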 Active and inactive are the calls of the source."}
{"tested_on": "OVCAR-3 ovarian", "experiment": "NCI-60 one-dose screen, 48 h (100 = growth as untreated, 0 = no growth, -100 = all killed)", "conditions": "10 µM unless noted"}
{"smiles": "COc1ccc(C(=O)N2NC(=O)/C(=C/c3cn(-c4ccccc4)nc3-c3ccccc3)N=C2c2ccccc2)cc1", "growth": "115% (inactive)"}
{"smiles": "CC(C)(C)OC(=O)NC(CSCc1ccccc1)C(=O)ON1C(=O)CCC1=O", "note": "(centres undefined)", "growth": "107% (inactive)"}
{"smiles": "COc1ccc(C2=C(c3cc(OC)c(OC)c(OC)c3)C(=O)CC2)cc1", "growth": "-65.4% (active)"}
{"smiles": "COc1ccc(C(=O)N2NC(=O)/C(=C/c3ccccc3F)N=C2c2ccccc2)cc1", "growth": "114% (inactive)"}
{"smiles": "C/C(=C\\c1ccc(OCC(=O)O)c(Cl)c1Cl)[N+](=O)[O-]", "growth": "99.9% (inactive)"}
{"smiles": "COc1ccc(-c2cc3c(OC)c(OC)c(OC)cc3oc2=O)cc1", "growth": "5.53% (active)"}
{"smiles": "COc1ccc(Nc2ncccc2C(=O)NCc2cn(Cc3cccc(Oc4ccccc4)c3)nn2)c(OC)c1", "growth": "-57.8% (active)"}
{"smiles": "CC(=O)Nc1scc[n+]1Cc1ccccc1", "growth": "114% (inactive)"}
{"smiles": "COc1cc2c(c(OC)c1OC)-c1ccc(N)c(=O)cc1[C@@H](NC(C)=O)CC2", "growth": "-54.2% (active)"}
{"smiles": "O=C([O][Sn]([O]C(=O)c1ccccn1)([c]1ccccc1)[c]1ccccc1)c1ccccn1", "growth": "71.4% (inactive)"}
{"smiles": "COC(OC)c1ccccc1", "growth": "106% (inactive)"}
{"smiles": "Fc1ccc(Nc2nc(NCCNc3ccnc4cc(Cl)ccc34)nc(N3CCOCC3)n2)cc1", "growth": "85.1% (inactive)"}
{"smiles": "Cc1ccc(S(=O)(=O)n2cc(C(=O)C(=O)Nc3ccncc3)c3ccccc32)cc1", "growth": "-12.1% (active)"}
{"smiles": "COc1ccc(Nc2ncccc2C(=O)NCc2cn(Cc3cccc(Oc4ccccc4)c3)nn2)cc1", "growth": "-4.73% (active)"}
{"smiles": "CC1=C(C#N)C(=O)NC(C)C1", "note": "(centres undefined)", "growth": "103% (inactive)"}
{"smiles": "Cc1cc(C2=NNC(=O)Cc3cc4c(cc32)OCCO4)cc(C)c1N", "growth": "-28.5% (active)"}
{"smiles": "CCOC(=O)C1=C(C)NC(C)=C(C(=O)OCC)C1(C)C", "growth": "112% (inactive)"}
{"smiles": "O=C(Nc1ccncc1)C(=O)c1cn(S(=O)(=O)c2ccc(Br)cc2)c2ccccc12", "growth": "14.7% (inactive)"}
{"smiles": "CC1CCC(C)N(C)C1", "note": "(centres undefined)", "growth": "112% (inactive)"}
{"smiles": "CCC(C)/C(=C\\C#N)NCCCN/C(=C/C#N)C(C)CC", "note": "(centres undefined)", "growth": "126% (inactive)"}
{"smiles": "CC1(c2ccc(Cl)cc2)OC(=O)CC(=O)O1", "growth": "104% (inactive)"}
{"smiles": "CCN(CC)CCOc1ccc(Cl)c(C)c1", "growth": "95.1% (inactive)"}
{"smiles": "Nc1cccc(Cl)c1N", "growth": "109% (inactive)"}
{"smiles": "O=[N+]([O-])c1cc(Cl)c2[nH]c3c(Cl)cc([N+](=O)[O-])cc3c2c1", "growth": "16.8% (inactive)"}
{"smiles": "CSc1nc2c(c(=O)[nH]1)C(c1ccc(C)cc1)C=C(C(=O)O)N2", "note": "(centres undefined)", "growth": "123% (inactive)"}
{"smiles": "COc1cc(/C=C/C(=O)/C=C/c2cc(OC)c3c(c2)OCO3)cc2c1OCO2", "growth": "34.6% (inactive)"}
{"smiles": "Oc1ccccc1/C=N/NC(=S)NC1CC2C=CC1C2", "note": "(centres undefined)", "growth": "67.4% (inactive)"}
{"tested_on": "HS 578T breast", "experiment": "NCI-60 one-dose screen, 48 h (100 = growth as untreated, 0 = no growth, -100 = all killed)", "conditions": "10 µM unless noted"}
{"smiles": "COC(=O)c1cccc2c1N(C)c1c(cccc1C(=O)OC)CC2", "growth": "89.7% (inactive)"}
{"smiles": "COc1ccc(/C=C2\\N=C(c3ccccc3)N(C(=O)c3ccccc3O)NC2=O)cc1", "growth": "93.8% (inactive)"}
{"smiles": "c1cc2[nH]ncc2cc1-c1nc2ccc3[nH]ncc3c2c2c1CCC2", "growth": "14.9% (inactive)"}
{"smiles": "O=C(Oc1ccccc1[N+](=O)[O-])C1CCCN1C(=O)OCc1ccccc1", "note": "(centres undefined)", "growth": "112% (inactive)"}
{"smiles": "COc1ccc(CCNC2=CC(=O)CCC2)cc1OC", "growth": "94.6% (inactive)"}
{"smiles": "O=C(Nc1ccncc1)C(=O)c1cn(S(=O)(=O)c2ccc(Cl)cc2)c2ccccc12", "growth": "13.5% (inactive)"}
{"smiles": "O=C(Nc1cccc(-n2cc(-c3ccncc3)c(-c3ccc(Cl)c(O)c3)n2)c1)Nc1ccc(Cl)c(Cl)c1", "growth": "36.1% (inactive)"}
{"smiles": "O=C(Nc1ccncc1)C(=O)c1cn(S(=O)(=O)c2ccccc2F)c2ccccc12", "growth": "12.1% (inactive)"}
{"smiles": "O=C(c1ccccc1)C1OC1c1ccc([N+](=O)[O-])cc1", "note": "(centres undefined)", "growth": "88.8% (inactive)"}
{"smiles": "Cc1ccc(Cc2c(C=O)nc(N)[nH]c2=O)c2ccccc12", "growth": "109% (inactive)"}
{"smiles": "COc1ccc(C(=O)N2NC(=O)/C(=C/c3cn(-c4ccccc4)nc3-c3ccccc3)N=C2c2ccccc2)cc1", "growth": "97.3% (inactive)"}
{"smiles": "CC(C)(C)OC(=O)NC(CSCc1ccccc1)C(=O)ON1C(=O)CCC1=O", "note": "(centres undefined)", "growth": "115% (inactive)"}
{"smiles": "COc1ccc(C2=C(c3cc(OC)c(OC)c(OC)c3)C(=O)CC2)cc1", "growth": "6.1% (active)"}
{"smiles": "COc1ccc(C(=O)N2NC(=O)/C(=C/c3ccccc3F)N=C2c2ccccc2)cc1", "growth": "110% (inactive)"}
{"smiles": "C/C(=C\\c1ccc(OCC(=O)O)c(Cl)c1Cl)[N+](=O)[O-]", "growth": "107% (inactive)"}
{"smiles": "COc1ccc(-c2cc3c(OC)c(OC)c(OC)cc3oc2=O)cc1", "growth": "33.3% (inactive)"}
{"smiles": "COc1ccc(Nc2ncccc2C(=O)NCc2cn(Cc3cccc(Oc4ccccc4)c3)nn2)c(OC)c1", "growth": "15.3% (inactive)"}
{"smiles": "CC(=O)Nc1scc[n+]1Cc1ccccc1", "growth": "106% (inactive)"}
{"smiles": "COc1cc2c(c(OC)c1OC)-c1ccc(N)c(=O)cc1[C@@H](NC(C)=O)CC2", "growth": "19.6% (inactive)"}
{"smiles": "O=C([O][Sn]([O]C(=O)c1ccccn1)([c]1ccccc1)[c]1ccccc1)c1ccccn1", "growth": "88.5% (inactive)"}
{"smiles": "COC(OC)c1ccccc1", "growth": "99.2% (inactive)"}
{"smiles": "Fc1ccc(Nc2nc(NCCNc3ccnc4cc(Cl)ccc34)nc(N3CCOCC3)n2)cc1", "growth": "70.2% (inactive)"}
{"smiles": "COc1ccc(-c2nc3sc(-c4cc(OC)c(OC)c(OC)c4)nn3c2/C=C2/C(=O)Nc3ccc(F)cc32)cc1", "growth": "30.3% (inactive)"}
{"smiles": "Cc1ccc(S(=O)(=O)n2cc(C(=O)C(=O)Nc3ccncc3)c3ccccc32)cc1", "growth": "23.2% (inactive)"}
{"smiles": "COc1ccc(Nc2ncccc2C(=O)NCc2cn(Cc3cccc(Oc4ccccc4)c3)nn2)cc1", "growth": "48.7% (inactive)"}
{"smiles": "CC1=C(C#N)C(=O)NC(C)C1", "note": "(centres undefined)", "growth": "97.2% (inactive)"}
{"smiles": "Cc1cc(C2=NNC(=O)Cc3cc4c(cc32)OCCO4)cc(C)c1N", "growth": "24.9% (inactive)"}
{"smiles": "CCOC(=O)C1=C(C)NC(C)=C(C(=O)OCC)C1(C)C", "growth": "107% (inactive)"}
{"smiles": "O=C(Nc1ccncc1)C(=O)c1cn(S(=O)(=O)c2ccc(Br)cc2)c2ccccc12", "growth": "56.2% (inactive)"}
{"smiles": "CC1CCC(C)N(C)C1", "note": "(centres undefined)", "growth": "108% (inactive)"}
{"smiles": "CCC(C)/C(=C\\C#N)NCCCN/C(=C/C#N)C(C)CC", "note": "(centres undefined)", "growth": "101% (inactive)"}
{"smiles": "CC1(c2ccc(Cl)cc2)OC(=O)CC(=O)O1", "growth": "105% (inactive)"}
{"smiles": "CCN(CC)CCOc1ccc(Cl)c(C)c1", "growth": "103% (inactive)"}
{"smiles": "Nc1cccc(Cl)c1N", "growth": "98.9% (inactive)"}
{"smiles": "CSc1nc2c(c(=O)[nH]1)C(c1ccc(C)cc1)C=C(C(=O)O)N2", "note": "(centres undefined)", "growth": "86.3% (inactive)"}
{"smiles": "COc1cc(/C=C/C(=O)/C=C/c2cc(OC)c3c(c2)OCO3)cc2c1OCO2", "growth": "103% (inactive)"}
{"smiles": "Oc1ccccc1/C=N/NC(=S)NC1CC2C=CC1C2", "note": "(centres undefined)", "growth": "98.2% (inactive)"}
